Assay in all cases: NCI-60 one-dose screen, 48 h (100 = growth as untreated, 0 = no growth, -100 = all killed)
What all share (conditions): 10 µM unless noted

Test [1] has as its system NCI-H23 lung.
Test [2] has as its system NCI-H226 lung.
Test [3] concerns NCI-H322M lung.
Test [4] deals with HOP-62 NSCLC.
Test [5] has as its system NCI-H460 lung.
Test [6] deals with HOP-92 NSCLC.
The subject of test [7] is NCI-H522 lung.
The subject of test [8] is A549/ATCC NSCLC.
The test system of test [9] is 786-0 renal.
The test system of test [10] is COLO 205 colon.
The test system of test [11] is DU-145 prostate.
In test [12] the test system is K-562 leukemia.
The test system of test [13] is MALME-3M melanoma.
The subject of test [14] is MDA-MB-231 breast.
In test [15] the test system is RXF 393 renal.
The test system of test [16] is SF-268 CNS.
Test [17] deals with SF-295 CNS.
The subject of test [18] is SF-539 CNS.
The test system of test [19] is UACC-257 melanoma.
For test [20], the system named is M14 melanoma.

The text below walks through data of PubChem BioAssay (NCI).

About 83,000 compounds went through this panel and 20% of them were active in at least one assay; those are over-represented in the sample as a whole.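 Plates (96-well) were seeded with cells, treated with compound at one concentration, and incubated for 48 hours before percent growth was determined.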 Values without a mark were called inactive. Active and inactive are the calls of the source. The calls were made as follows: active = growth percent below 10; inactive = the rest.

Regarding `Cc1cc(C)nc(NS(=O)(=O)c2ccc(Nc3ccc4c5c(n(CCCN(C)C)c(=O)c4c3)-c3ccccc3C5=O)cc2)n1`, the growth in [1] was 83.9%; in test [2], 83.3%; in [3], 109%; in test [4] it was 70.1%; in [5], 28.9%; in test [6], 90.1%. Besides, the growth is 73% in [7]; 52.3% in test [8]; 80.5% in test [9]; 70.4% in test [10]; 69% in test [11]; 74.7% in test [12]. In addition, the growth in [13] was 102%; in [14] it was 108%; in test [15], 115%; in test [16], 77.9%; in test [17], 83.3%; in test [18], 96.3%. For the same molecule, the growth in test [19] was 108%; in test [20], 89.8%.
Consider `COc1cc(NCC(=O)Nc2cc(Nc3ccc(C)cc3)ncn2)c(Cl)c(OC)c1Cl`, for which the growth in test [1] was 91.7%; in [2], 85.4%; in test [3] it was 84.8%; in test [4], 87%; in test [5], 101%; in test [6], 78.7%. For the same molecule, the growth in test [7] is 74.1%; in [8], 80.1%; in test [9], 96.7%; in test [10], 85.8%; in [11] it was 102%; in test [12], 80.6%. The growth in test [13] is 111%; in test [14], 64.2%; in test [15], 118%; in [16], 88.6%; in [17], 82.8%; in [18], 95.5%. Moreover, the growth in test [19] was 89%; in test [20], 88.4%.
For `CCOCc1cc(C(C)(C)C)ccc1O`, the growth was 103% in test [1]; 97.4% in test [2]; 106% in test [3]; 95.2% in [4]; 103% in test [5]; 92.3% in test [6]. Further, the growth was 77.9% in test [7]; 90.4% in test [8]; 97.6% in [9]; 114% in test [10]; 110% in [11]; 101% in test [12]. Also, the growth is 104% in test [13]; 105% in test [14]; 109% in [15]; 105% in [16]; 105% in test [17]; 103% in test [18]. The growth in [19] was 89.3%; in test [20], 104%.
Take `CC1CCCN(CCCCCOc2ccc3oc4ccccc4c(=O)c3c2)C1` (stereo not given): the growth was 75% in [1]; 104% in test [2]; 76.9% in test [3]; 91.3% in test [4]; 75.5% in test [5]; 90.2% in test [6]. Further, the growth in test [7] was 67.4%; in test [8], 68.7%; in [9], 69.8%; in test [10] it was 36.1%; in test [11], 85.1%; in test [12], 17.3%. Besides, the growth in [13] is 4.45% (active); in test [14], 67.8%; in test [15], 60.8%; in test [16], 72.5%; in test [17], 72.9%; in test [18], 77.2%. In addition, the growth is -18.8% (active) in test [19] and 5.02% (active) in test [20].
On to `CCOC(=O)c1c(C)nc2c(c1N)CC(=O)N2CCc1ccccc1`, for which the growth in test [1] is 53.2%; in [2], 42.1%; in test [3] it was 59.3%; in test [4] it was 5.73% (active); in [5] it was 6.52% (active); in test [6], 25.3%. The growth is -6.01% (active) in test [7]; 23% in test [8]; 8.72% (active) in test [9]; 10.7% in [10]; 9.55% (active) in test [11]; 11.7% in test [12]. Besides, the growth was 49.1% in [13]; 31.8% in test [14]; 27.1% in test [15]; 24% in test [16]; 15.6% in test [17]; 13.7% in test [18]. The growth is 56.6% in test [19] and 18% in [20].
With `O=CN1N=C(c2ccc(F)cc2)CC1c1cccc(Nc2ccnc3cc(C(F)(F)F)ccc23)c1` (stereo not given), the growth in test [1] is 42.5%; in [2], 60.3%; in [3] it was 85.1%; in test [4] it was 60.8%; in test [5] it was 46.7%; in test [6], 67.4%. Also, the growth was 45.6% in test [7]; 61% in test [8]; 76.1% in test [9]; 32.3% in [10]; 70.9% in [11]; 22.7% in [12]. Moreover, the growth in test [13] was 67.9%; in [14], 72.5%; in test [15], 71.2%; in test [16], 51.9%; in test [17] it was 44.2%; in [18] it was 77.5%. Moreover, the values for the growth in test [19] and in test [20] were 48.6% and 70%, respectively.
`N#Cc1ccc(C2C3=C(CCCC3=O)OC3=C2C(=O)c2ccccc2C3=O)cc1` (stereo not given): the growth was 44.9% in test [1]; 114% in test [2]; 106% in test [3]; 111% in [4]; 103% in [5]; 76.3% in test [6]. For the same molecule, the growth in test [7] was 0.737% (active); in test [8] it was 108%; in [9] it was 94.7%; in [10], 109%; in [11] it was 86.8%; in test [12] it was 40.3%. The growth in [13] is 83.4%; in test [14], 5.78% (active); in [15], 102%; in test [16] it was 70.9%; in [17] it was 91.7%; in test [18], 30.5%. For the same molecule, the growth in [19] was 52.3%; in test [20] it was 81.8%.
Turning to `COc1ccc(-c2cc(-c3nnc(SCC(=O)Nc4ccc(/C(C)=N\O)cc4)o3)c3ccccc3n2)cc1`, the growth was 99.5% in [1]; 96.3% in [2]; 113% in test [3]; 99.3% in [4]; 105% in test [5]; 109% in test [6]. In addition, the growth in [7] is 87%; in test [8], 100%; in test [9] it was 95.5%; in test [10] it was 118%; in [11] it was 109%; in [12], 96.5%. Besides, the growth in [13] is 97.8%; in test [14], 114%; in [15], 106%; in [16] it was 101%; in test [17] it was 105%; in test [18], 111%. The growth in test [19] is 101%; in test [20], 115%.
